High-throughput results: PubChem, Broad Institute
The full list was thinned out, with hits kept by preference.
PD-1 reverse act: reversal of PD-1 mediated T-cell inhibition | activation, % (concentration not given with the values) | AID 2316 | 29,000 tested, under 10 active | primary human CD4 T cells, PD-L1 beads, CellTiter-Glo 96 h; call rule not given here
NOMO-1 viab: STK33 inhibitor candidate reducing NOMO-1 cell viability; NOMO-1 AML viability, CellTiter-Glo luminescence, 72 h; inhibition, % (concentration not given with the values); actives 7.5% (n = 37,000); in the data active = inhibition above about 80%; inconclusive = no clear call, values can overlap the other calls
STK33 inh: human STK33 kinase inhibition; inhibition, % at 12.5 µM; ADP-Glo luminescence, MBP substrate; actives 0.44% (n = 27,000); in the data active = inhibition above about 20%; inconclusive = no clear call, values can overlap the other calls
Target sequence (Q9BYT3 whole entry, looked up): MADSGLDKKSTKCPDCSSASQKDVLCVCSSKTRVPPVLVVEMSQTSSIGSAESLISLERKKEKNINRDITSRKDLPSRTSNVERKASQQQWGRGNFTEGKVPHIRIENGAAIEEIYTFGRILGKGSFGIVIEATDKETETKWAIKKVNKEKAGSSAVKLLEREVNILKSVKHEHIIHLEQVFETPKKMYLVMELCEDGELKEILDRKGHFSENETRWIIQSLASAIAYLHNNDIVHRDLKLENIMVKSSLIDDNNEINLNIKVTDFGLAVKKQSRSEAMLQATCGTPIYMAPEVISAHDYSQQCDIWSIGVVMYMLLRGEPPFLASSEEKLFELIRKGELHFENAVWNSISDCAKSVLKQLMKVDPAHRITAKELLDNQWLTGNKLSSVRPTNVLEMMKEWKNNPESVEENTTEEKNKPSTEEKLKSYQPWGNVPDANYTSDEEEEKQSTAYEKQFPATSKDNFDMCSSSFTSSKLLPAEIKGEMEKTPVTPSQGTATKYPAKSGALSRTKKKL
A number is an active result.

Results for COC(=O)c1ccccc1NC(=O)c1ccc(NC(=O)C(C)Oc2ccc(Cl)cc2C)cc1 (stereo unspecified) ?
NOMO-1 viab: inactive; STK33 inh: inactive

How did CSc1n[nH]c(=O)n1-c1ccc2c(c1)OCCO2 do in these assays?
PD-1 reverse act: inactive; NOMO-1 viab: inactive

What do the screens show for `Cc1cc(C(=O)Nc2cccc3c2O[C@H](CN(C)Cc2ccc(C(=O)Nc4ccccc4N)cc2)[C@H](C)CN([C@@H](C)CO)C3=O)n(C)n1`?
PD-1 reverse act: inactive; NOMO-1 viab: 128

Results for CC1(C)C(=O)C=CC2(C)C1CC(O)C1(C)C3=CCC(c4ccoc4)C3(C)CCC21 (stereo unspecified) ?
PD-1 reverse act: inactive; NOMO-1 viab: 119; STK33 inh: inactive

Results for C[C@H](CO)N1C[C@H](C)[C@H](CN(C)Cc2ccc(C(F)(F)F)cc2)Oc2c(NC(=O)Nc3ccc4c(c3)OCO4)cccc2C1=O ?
PD-1 reverse act: inactive; NOMO-1 viab: inconclusive

Results for C[C@H](CO)N1C[C@H](C)[C@H](CN(C)Cc2ccc(C(F)(F)F)cc2)Oc2ccc(NC(=O)Nc3ccc(F)cc3)cc2C1=O ?
PD-1 reverse act: inactive; NOMO-1 viab: inactive; STK33 inh: inactive

How did COc1ccccc1NC(=O)C1=C(C)NC2=C(C(=O)CC(c3ccc(OC)c(OC)c3)C2)C1c1ccc(C)o1 (stereo unspecified) do in these assays?
STK33 inh: inactive

Results for COC(=O)c1sccc1NC(=O)CN1c2cccc3cccc(c23)S1(=O)=O ?
NOMO-1 viab: inactive; STK33 inh: inactive

What do the screens show for `C[C@H]1CN([C@@H](C)CO)C(=O)Cc2cc(NC(=O)Nc3ccc(C(F)(F)F)cc3)ccc2O[C@H]1CN(C)CC1CCCCC1`?
PD-1 reverse act: inactive; NOMO-1 viab: 130; STK33 inh: inactive

Results for Nc1ncnc2c1ncn2C1OC(CO)[C@H](O)[C@@H]1S (stereo partly specified) ?
PD-1 reverse act: inactive; NOMO-1 viab: inactive; STK33 inh: inactive

What do the screens show for `COC(=O)c1ccccc1NC(=O)C(C)Oc1ccc2c(C)cc(=O)oc2c1` (stereo unspecified)?
NOMO-1 viab: 89; STK33 inh: inactive

Results for C[C@@H]1CN([C@H](C)CO)C(=O)Cc2cc(NC(=O)Nc3ccc(C(F)(F)F)cc3)ccc2O[C@@H]1CN(C)Cc1ccc(C(F)(F)F)cc1 ?
PD-1 reverse act: inactive; NOMO-1 viab: 120; STK33 inh: inactive

How did C[C@@H]1CCCCO[C@@H](CN(C)Cc2ccc(C(=O)Nc3ccccc3N)cc2)[C@@H](C)CN([C@H](C)CO)C(=O)c2cc(NC(=O)Nc3ccc(C(F)(F)F)cc3)ccc2O1 do in these assays?
PD-1 reverse act: inactive; NOMO-1 viab: inconclusive

Results for C[C@@H]1CCCCO[C@H](CN(C)Cc2ccc(C(=O)Nc3ccccc3N)cc2)[C@@H](C)CN([C@H](C)CO)C(=O)c2cc(NS(=O)(=O)c3ccc(F)cc3)ccc2O1 ?
PD-1 reverse act: inactive; NOMO-1 viab: 128

How did c1ccc(Oc2nc(Oc3ccccc3)nc(Oc3ccccc3)n2)cc1 do in these assays?
PD-1 reverse act: inactive; NOMO-1 viab: inactive; STK33 inh: inactive

How did COc1ccc(S(=O)(=O)Nc2ccc3c(c2)C(=O)N([C@@H](C)CO)C[C@H](C)[C@@H](CN(C)Cc2ccc(C(=O)Nc4ccccc4N)cc2)O3)cc1 do in these assays?
PD-1 reverse act: inactive; NOMO-1 viab: inactive

What do the screens show for `Cc1cc(=O)c2c(O)c(C)c(O)cc2o1`?
NOMO-1 viab: inactive; STK33 inh: inactive

How did CC(Sc1nc(=O)cc(N)n1-c1ccccc1)C(=O)Nc1ccc(Cl)cc1 (stereo unspecified) do in these assays?
PD-1 reverse act: inactive; NOMO-1 viab: inactive; STK33 inh: inactive

What do the screens show for `COc1ccc(NC(=O)C(=O)NCc2cccnc2)cc1`?
NOMO-1 viab: inactive; STK33 inh: inactive

What do the screens show for `C[C@@H]1CN([C@H](C)CO)C(=O)Cc2cc(NC(=O)Nc3ccc(F)cc3)ccc2O[C@H]1CN(C)Cc1ccc(C(=O)Nc2ccccc2N)cc1`?
PD-1 reverse act: inactive; NOMO-1 viab: inactive

Results for NC(=O)c1c(NC(=O)C2CC(=O)OC23CCCCC3)sc2c1CCCCC2 (stereo unspecified) ?
NOMO-1 viab: inactive; STK33 inh: inactive

What do the screens show for `Cc1ccccc1-c1noc(CCC(=O)Nc2ccc(Cl)cc2)n1`?
PD-1 reverse act: inactive; NOMO-1 viab: inactive; STK33 inh: inactive

How did COc1ccc(S(=O)(=O)Nc2ccc3c(c2)C(=O)N([C@H](C)CO)C[C@H](C)[C@H](CN(C)C(=O)Nc2ccc(C(F)(F)F)cc2)OCCCC[C@@H](C)O3)cc1 do in these assays?
PD-1 reverse act: inactive; NOMO-1 viab: 134.4; STK33 inh: inactive

What do the screens show for `COc1cc(O)c(C(C)=O)c(OC)c1`?
NOMO-1 viab: inactive; STK33 inh: inactive

Results for COc1ccc(CCNc2nc(C)nc3c2sc2nc4c(cc23)COC(C)(C)C4)cc1OC ?
PD-1 reverse act: inactive; NOMO-1 viab: inactive; STK33 inh: inactive

What do the screens show for `COc1cc(/C=C/C(=O)CC(=O)/C=C/c2ccc(O)c(OC)c2)ccc1O`?
NOMO-1 viab: 107; STK33 inh: 117

Results for C=CCN1CCc2c(cc(O)c(O)c2Br)[C@@H](c2ccccc2)C1 ?
NOMO-1 viab: 109; STK33 inh: inactive

What do the screens show for `COc1ccc(NC(=O)CN(c2ccc(Br)c(C)c2)S(C)(=O)=O)cc1Cl`?
PD-1 reverse act: inactive; NOMO-1 viab: inactive; STK33 inh: inactive

What do the screens show for `C[C@H](CO)N1C[C@H](C)[C@H](CN(C)Cc2ccc(C(=O)Nc3ccccc3N)cc2)Oc2ccc(NC(=O)NC3CCCCC3)cc2C1=O`?
PD-1 reverse act: inactive; NOMO-1 viab: 98

What do the screens show for `COC(=O)COc1cccc(NC(=O)c2ccccc2F)c1`?
PD-1 reverse act: inactive; NOMO-1 viab: 121.5; STK33 inh: inactive

How did C[C@H]1CN([C@@H](C)CO)C(=O)Cc2cc(NS(C)(=O)=O)ccc2O[C@@H]1CN(C)Cc1ccc(C(=O)Nc2ccccc2N)cc1 do in these assays?
PD-1 reverse act: inactive; NOMO-1 viab: inactive

Results for C[C@@H]1CCCCO[C@@H](CN(C)Cc2ccc(C(=O)Nc3ccccc3N)cc2)[C@@H](C)CN([C@H](C)CO)C(=O)c2cc(NC(=O)Cc3ccccc3)ccc2O1 ?
PD-1 reverse act: inactive; NOMO-1 viab: 127

How did S=C(NCc1csc2ccccc12)NCC1CC1 do in these assays?
PD-1 reverse act: inactive; NOMO-1 viab: inactive

Results for COc1ccc2c(c1)O[C@H]1c3ccc(O)cc3OC[C@@H]21 ?
PD-1 reverse act: inactive; NOMO-1 viab: inactive; STK33 inh: inactive

Results for Cn1c(=O)c2ccccc2[s+]1-c1cccc2cccc(C(=O)O)c12 (stereo unspecified) ?
PD-1 reverse act: inactive; NOMO-1 viab: inactive

What do the screens show for `O=C1C(=O)N(CCCn2ccnc2)C(c2cccs2)C1C(=O)c1cc2ccccc2o1` (stereo unspecified)?
PD-1 reverse act: inactive; NOMO-1 viab: inactive; STK33 inh: inactive

How did CCOC(=O)c1c(NC(=O)C(C)n2nc([N+](=O)[O-])c(Br)c2C)sc(C)c1C (stereo unspecified) do in these assays?
PD-1 reverse act: inactive; NOMO-1 viab: inactive; STK33 inh: inactive

Results for Cc1noc(C)c1NC(=O)Nc1ccc2c(c1)CC(=O)N([C@@H](C)CO)C[C@@H](C)[C@@H](CN(C)Cc1ccc3c(c1)OCO3)O2 ?
PD-1 reverse act: inactive; NOMO-1 viab: inactive; STK33 inh: inactive

Results for C[C@@H]1CN([C@H](C)CO)C(=O)Cc2cc(NS(=O)(=O)c3ccccc3)ccc2O[C@@H]1CN(C)Cc1ccc(Oc2ccccc2)cc1 ?
PD-1 reverse act: inactive; NOMO-1 viab: inconclusive; STK33 inh: inactive

How did COc1cc(Cl)c(C)cc1NC(=O)CC1Sc2ccccc2NC1=O (stereo unspecified) do in these assays?
NOMO-1 viab: inconclusive; STK33 inh: inactive
